Test system: PPARg:RXRa 30nM:10nM, anti-RXR (NR concentration 30 nM, RXRa partner concentration 10 nM)
Assay: PBM binding z-score (relative to random genomic background probes); higher = stronger binding; sequences stand for … in GC…GCGATTGACAGCGTAGAATGAAGG
In short: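 Ligand-free nuclear receptor dimers were applied to custom Agilent 4×180K protein-binding microarrays whose double-stranded probes carried direct-repeat seeds, single-nucleotide variants, half-site ablations and random human genomic background sequences in 34-nt variable regions. Incubation lasted 1 h. Binding z-scores were computed against the random background probes from regression-normalized fluorescence.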

Sequence	PBM binding z-score
TCAGAGAGGTGAAGGTAACTCAGGTACGCAGTCG	3.84
GGTAGTTGGTCAGTAAAAGGTCACACACCGGTCG	2.46
GTACCAAGGTGAATAGTTCGTTGATGAGTAGGCG	-0.033
TCTATTAGTTGAATAGGGCAACCGAAACAGCGGA	3.61
CAAACTAGGTCACAGAGCTCAAAGTCCGTGCGTA	5.2
ATCTCTTGGTAACAAGTTCAGTGAAAGAGAGGAC	0.0559
TCAGACAGGTCAAGGTAACTCAGGTACGCAGTCG	3.93
TCGAGTAGGTTAGTCGGGGCGTTCAGCCAACATA	0.61
TCTGCTAGGTCAGTTGGTCAGCTCACGAGCTGCC	1.28
AGAACGAGGGCACGCTGAGTTGATTGCAGAGTAG	0.402
AGAACGAGGGCACGCTGAGTAGATAGCAGAGTAG	0.547
ATATGTAGGTTACATCCGGGTCATTCCGGCTATG	2.7
AGAACGCGGGCACGCTGAGTTGATAGCAGAGTAG	-0.786
TCTTGTAGATCAATAGAGGCTAAGAAAGTGCGCT	2.4
CCTAGCAGGCCAATCTGGGTCACTGAAGGCTTGA	0.263
CCTTACGGGTCACGAGGTTACAGCACGACGAGCG	3.81
TCTTGTAGATCAGCAGGTGAAGAAAGCTGGCCAA	2.2
ACTATTAGCTGACTTAGGGCAACCGATACGACGC	-0.102
AGAACGAGGGCAATGAGTTGATCGCACGGGTGGC	-0.283
TTACCAAGGTGAAGGTCGTCGATCCCTCTGTAGA	2.47

Sequence	PBM binding z-score
CTCGAAAGGTCGGTTGAGGTGAATATACGGATAA	0.365
CGTCCAAGGTCAAGGCTAGGTCAGTGAAAGCATT	1.61
ACTAGCAGGCAAAGGGTCACTCAAGATTAGTCCG	4.68
TCTTGTAGAACAAAGGTTAAGAAAGCCGAAGCCT	7.71
TAACCTAGGTCATGGGCCAGTATACCACGCGAAC	2.54
CTACCAAGGTGAACAAGGTCGTTGCTTACTATTC	-0.119
TGTGCTAGGTCAGTTGGTCAGCTAACGAGCTGCC	-0.306
TCTGGTTGGTCACGGAGGTCACACACGACGGGTA	2.69
AGTCAAAGTTCATCTAGGTGACGTAAGATATGCT	3.53
GCTCTTAGTTGAAAGGGCAACCGAATGATTCTCG	0.632
CGTCCAAGGTCAGGGTCAGTGAAAGAGACTCGAA	1.28
TCATATAGCTAAAGGTGAAAGTCGAACGATATGA	3.19
AGAATGAGGTTACCAAAGATCAGGTAAACGCTTG	1.12
GCTGCTAGGTCAACTGATGGTTAGCTAAAGCTCG	0.818
TCGAGTAGGTTACTCGGGGCATTCAGCCAACATA	1.41
AGAAGGAGGGCACGCTGAGTTGATAGCAGAGTAG	0.436
GCATATAGGTAATACATGGTGAAAGTCCGATTGT	0.313
GCTATTAGTTGAAAAGGCAACCGAATGATTCTCG	0.168
CAAACTAGGTCAAGGTCAACGTCGGTTTGTGCCA	6.56
GCTTGTAAATCAAGGTTAAGAAAGACTAAGCTAA	0.122

Source: the supplement of paper PMC6555819
